Measured values published in the supplement of paper PMC11417369.
± gives the standard deviation of the averaged measurements. Over roughly 25,000 sequences, “ln(normalized median fluorescence intensity)” has its median near 10; the highest 2% begin near 12. For the sample, the highest values were picked, then their nearest neighbours and some sequences at random.

test system: PfAP2-G AP2 domain (GST-tagged); assay: gcPBM binding intensity (ln(normalized median fluorescence intensity)); higher = stronger DNA binding
How it was run: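 Binding intensity is the highest Masliner-normalised natural-log median intensity over replicate spots in either probe orientation. To obtain it, GST-tagged P. falciparum DNA-binding domains made in E. coli were incubated for 1 h on an Agilent 4 × 180k array of primer-extended double-stranded 36-bp intergenic genomic probes plus negative controls. Detection used Alexa488 anti-GST antibody with scanning at 488 nm.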

Sequence	gcPBM binding intensity (ln)
ACGTTTTTGAGTAGTACACACACAATAAGGATGGAT [CACACA_site9044]	11.5 ± 0.97
TTTTTTAATAAATGGTGTACATATTTTTTTTATACT [XGTACX_site8584]	11.8 ± 0.87
AATATATAAACACGTACACACACATATATGTATATA [CACACA_site9168]	11.6 ± 1
AATAAATAAATATATACACACATATATCTGTACATA [CACACA_site9034]	10.9 ± 0.67
TACATAAACATTTATACACACATTATGTATACATAT [CACACA_site405]	10.04 ± 0.035
ATATTTATACATAAATGTACTTTTATATATTTAATA [XGTACX_site3020]	11.1 ± 0.8
AAAAAAAAATTAATATATAAAAGGATATATATATAT [GTGCAC_negctrl_site449]	9.77 ± 0.46
ACGTATAATATGTACACACACATATATACAAAAAAA [CACACA_site917]	11.5 ± 1.1
CGGATCTATAAGTGTACACAATCTAGCGAAAAGTTT [CACACA_site4932]	11.6 ± 1
TATTCATATTTAAAGGTGCAATATTTATTTTGTACA	10.2 ± 0.18
TTTTTTTTTCCCGTAAATATTGAGACAACCATAATG [CACACA_negctrl_site41]	10.6 ± 0.54
TATATATATCTGTACACACACACATATAAATAAATA [CACACA_site4405]	11.4 ± 1
ATTCGGATCTATAAGTGTACACAATCTAGCGAAAAG [XGTACX_site3088]	11.5 ± 0.83
TCATGTAGTAAAAACTGTACAAATTATTTATCATGT [XGTACX_site1727]	11 ± 0.64
TTTTATTTATATTATACACACAAGGAAAAAAAAAAA [CACACA_site7690]	10.2 ± 0.26
TTTTTTTTTTTTTTATGTACATATATATATTTTATT [XGTACX_site6915]	11.2 ± 0.98
TCATATATATTATACACACACATATATAAATATATA [CACACA_site967]	10 ± 0.23
ATAATAAATAAATAATGTACATATGAAAGAATAAAT [XGTACX_site8355]	11.1 ± 0.49
TTACATGTAAAAGGTACACACATTATGTATACAAAT [CACACA_site1117]	11.4 ± 0.88
TATATATAAAGGTGTACACATATATATATATCTGTA [CACACA_site5311]	11.7 ± 0.98
CAAACCCACCAACACACACACACAAAAATGATTAAA [CACACA_site2432]	10.2 ± 0.35
CTTAAAATGATAATATGTACACATAAATAATATATA [XGTACX_site8330]	11.5 ± 0.76
TTTTTTTTTTTTTTTTTTTTTTTATGTTCTTAAAAA [GTGCAC_negctrl_site62]	9.56 ± 0.35
ACTTTCAAGGATGTACGTACATATGTATTTTATAAC [XGTACX_site6714]	11.7 ± 0.91

Sequence	gcPBM binding intensity (ln)
ATATGTATATATAAAAGTACGCGTAAAAAAAAAAAA [XGTACX_site5377]	11.7 ± 1.3
TCATCATGTATGTACACACATACATATATTATGTAC [CACACA_site1386]	11.7 ± 0.8
AATGGTTCAACGTAGTGTACGTAATAAATAATAAAT [XGTACX_site8668]	11.8 ± 0.95
AAAAGACATTTTTTTTTATAAATACACACGTACGTG [TGCATGCA_negctrl_site281]	11.1 ± 0.72
TATTTTACACATTTACGTACATAAATATATATATAT [XGTACX_site8788]	11.6 ± 0.95
TACTTTTCATCTTCTTAACACACAAAAAAAAAAAAA [CACACA_site9290]	10.1 ± 0.52
CAAAAATAATTTAGGTGTACAAATTTGACAAAAAAA [XGTACX_site188]	11.7 ± 0.59
CATATAATATAATTATGTACATATATAATAATATAC [XGTACX_site5278]	11.2 ± 0.69
AAAAAAAAATTAAACATACACACGTTACTATTTTTA [CACACA_site1687]	9.64 ± 0.26
AAATATTATGTACGCACACACATTTTTGATATATAA [CACACA_site7755]	11.5 ± 0.88
CCTTATACGATATTATGTACGCATATGTGCATTTTT [XGTACX_site1570]	11.5 ± 1
CCCTCAACGAATTTGAGTACACATTTTAAATGATAT [XGTACX_site7763]	11.7 ± 1.1
TACACAGACGGACACACACACACACTAGAAAAAAAA [CACACA_site4435]	11.7 ± 1.2
CCGCCATTGTACCATCCACACACATATATATATGTA [CACACA_site8866]	10.9 ± 0.45
GCCTATATGTTTAGTTGTACTCCTAATATTATTTGT [XGTACX_site6060]	11.7 ± 1.1
TTTTTATAAGCATAAAGTACAAATATTTTTTAGTTG [XGTACX_site4140]	11 ± 0.59
TAATATATTAATATATGTACGTATTTTTATTAATAT [XGTACX_site5346]	11.6 ± 0.93
TCATACATTTTCCTTGCACACATTTATAATTAATGT [CACACA_site614]	10.5 ± 0.17
TATATAATATATTAATGTACGTTATATGTATTCCTT [XGTACX_site6140]	11.2 ± 0.81
TGTAAGTATTCTTGAGGTACACATATAAATATAGTA [XGTACX_site3207]	11.4 ± 0.79
ATATATTATCAACTTACACACAGAAAAATATAATAA [CACACA_site293]	9.975 ± 0.092
TTTATTATTTTTAGGAGTACACAAAATAAAACAAAT [XGTACX_site8841]	11.6 ± 1
ATAAATACTTTTTGGTGTACACTTTTAAATGAAAAA [XGTACX_site3042]	11.8 ± 1
